Inhibition data for 89 compounds are collected here from PubChem BioAssay AID652010 (The Scripps Research Institute Molecular Screening Center, 2013).

Molecules are shown by their SMILES. About 4,100 (1.1%) of roughly 370,000 compounds were called active. The list comes from a sample in which actives are over-represented; it also holds similar structures and randomly drawn compounds. Values without a mark were called inactive.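 Rule for the calls: active = inhibition above the mean over all tested compounds plus 3 SD (cut at about 3.6% in these data); inactive = the rest.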

This assay in a line: DAX1 (NR0B1) inhibitors on StAR promoter, primary screen, cell-based, luminescence, SF-1 (NR5A1), full-length DAX-1 (AID 652010).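 Note: 0% = DAX-1 cells with DMSO and 100% = cells lacking DAX-1 with DMSO; higher inhibition means more luminescence from relief of DAX-1 repression.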 The conditions noted are these: HEK293T StAR-luciferase reporter, SF-1/DAX-1 repression relief; at 6.8 µM; hits give high values. Background: A reporter such as luciferase makes a cellular process visible.
As for `Brc1ccc2nc(-c3ccccc3)c(Cc3ccccc3)n2c1`, the inhibition (commonly the relative decrease from the control value, in per cent) is 0.67%.

With `Cc1cccc(/C(N)=N/OC(=O)c2ccccc2Cl)c1`, the inhibition is 4.38% (active).

With `CCCc1cc(=O)[nH]c2nnc(SCC(=O)Nc3nnc(SCC)s3)n12`, the inhibition was 2.35%.

With `CC(=O)C1=C(C)N(Cc2ccc(Cl)cc2)C(=S)NC1c1ccc(F)cc1` (centres undefined), the inhibition was 0.31%.

As to `COc1ccc(N(CC(=O)N2CCCCCC2)S(=O)(=O)c2ccccc2)cc1`, the inhibition was -0.37%.

For the compound `Clc1ccc(Nc2nc(-c3cccs3)cs2)nc1`, the inhibition was 5.93% (active).

Regarding `COC(=O)[C@]12C[C@H](CC(=O)NCC34CC5CC(CC(C5)C3)C4)C(=O)N(Cc3ccc(Cl)cc3Cl)C1=C[C@H](COCc1ccccc1)O[C@@H]2C`, the inhibition was -0.93%.

On to `O=C(NC(=S)Nc1ccccc1C(=O)O)c1ccc(-c2ccc(Br)cc2)o1`, for which the inhibition is -0.57%.

With `O=C(NCCC1=CCCCC1)C1CCN(S(=O)(=O)c2ccc(Cl)s2)CC1`, the inhibition is 0.02%.

As for `CN1CCN(C(=O)c2ccc(NC(=O)c3ccc(Br)o3)cc2)CC1`, the inhibition is 0.03%.

Consider `COc1ccc2cc(C(=O)C3CCCN(C(=O)c4sc(C)nc4C)C3)ccc2c1` (centres undefined), for which the inhibition was 0.57%.

As to `CCCN1C(=O)c2[nH]nc(-c3ccccc3)c2C1c1ccccc1` (centres undefined), the inhibition was -1.18%.

`CN1CCN(CCNC(=O)Nc2ccccc2[N+](=O)[O-])CC1`: the inhibition is -0.08%.

For `COc1cc(NC(=O)c2ccc(-c3csc(C)n3)cc2)c(OC)cc1Cl`, the inhibition was 0.05%.

`Cc1ccc(NC(=O)c2oc3ccccc3c2C)c([N+](=O)[O-])c1`: the inhibition was 0.06%.

On to `CCOc1ccccc1-c1cc(C(=O)N/N=C(\C)c2cccnc2)c2ccccc2n1`, for which the inhibition is 1.24%.

As to `COc1ccc(CNC(=O)c2cc(C(=O)C3CC3)c[nH]2)cc1`, the inhibition is -2.24%.

`O=c1c2ccccc2nc2n1C(CSc1ccc(Cl)cc1)CN2` (centres undefined): the inhibition is 0.41%.

As to `Cc1ccc(OCCC(=O)Nc2ccc(S(=O)(=O)Nc3nccs3)cc2)cc1`, the inhibition was -0.38%.

Regarding `C(=N\Nc1ccc2ccccc2n1)/c1ccc2c(c1)OCO2`, the inhibition is 8.27% (active).

Take `CN(CCc1ccccc1)C(=O)Cn1nc(-c2ccccc2)ccc1=O`: the inhibition is -1.5%.

With `CN1CCN(NC(=O)c2ccc(S(=O)(=O)N3CCCCCC3)cc2)CC1`, the inhibition is -0.23%.

Take `O=C(c1cc2sccc2n1Cc1ccc(F)cc1)N1CCc2ccccc21`: the inhibition is -0.14%.

For `CCC(CC)c1nnc(NC(=O)C2=COCCO2)s1`, the inhibition was 1.13%.

In the case of `Cn1c(=O)c([N+](=O)[O-])c(Oc2ccccc2)c2ccccc21`, the inhibition was -1.48%.

As to `CCNC(=O)c1cccc(NC(=O)C2CC(=O)N(CCc3ccccc3)C2)c1` (centres undefined), the inhibition was 0.37%.

As for `COc1ccc(CNC(=O)CSc2n[nH]c(N)n2)cc1OC`, the inhibition is -0.05%.

Take `COC(=O)[C@]12C[C@H](CC(=O)N3CCN(C(=O)C4CC4)CC3)C(=O)N(CCC3=CCCCC3)C1=C[C@H](C(C)C)O[C@@H]2C1CC1`: the inhibition was -0.81%.

Turning to `CSc1ccccc1NC(=O)c1cc(C2CC2)on1`, the inhibition is 3.85% (active).

Consider `Brc1ccc(COCCc2cn(Cc3ccccc3)c3ccccc23)cc1`, for which the inhibition was 1.27%.

Take `Cc1ccc(C(=O)NN(CCC#N)C2=NS(=O)(=O)c3ccccc32)cc1`: the inhibition was 0.06%.

On to `O=C(NC1CCCCCC1)C1CCN(C(=O)c2ccc(Cl)cc2)CC1`, for which the inhibition is -1.38%.

Consider `COc1ccc(N2C(=O)CN=C2Nc2cccc(C)c2C)cc1OC`, for which the inhibition is -0.59%.

As to `CC(=O)Nc1cccc(C(=O)OCC(=O)c2ccc3c(c2)OCO3)c1`, the inhibition is 13.7% (active).

As to `CCC(NC(=O)C1C2C=CC3(CN(Cc4ccccc4)C(=O)C13)O2)c1ccccc1` (centres undefined), the inhibition was -0.13%.

As to `COC[C@@H]1CCCN1c1ccc2c(c1)O[C@H](C)CCN(C1CC1)S2(=O)=O`, the inhibition was -1.04%.

Turning to `Cc1cc(C(=O)NN=C/C=C/c2ccco2)n[nH]1`, the inhibition is 0.49%.

With `CCOc1ccc(NC(=O)C2CCCN(C(=O)Nc3ccccc3)C2)cc1` (centres undefined), the inhibition is -0.8%.

`CSCCC(NC(=O)c1ccco1)C(=O)OCC(=O)Nc1ncc(Cl)c(C)c1Cl` (centres undefined): the inhibition was -0.11%.

As for `CC(=NNC(N)=O)c1ccc(Cl)c(-n2cccc2)c1`, the inhibition was -0.18%.

For `C[C@@H](NC(=O)c1ccccc1OCC(=O)Nc1ccc(I)cc1)C(=O)N(C)Cc1ccccc1`, the inhibition is -1.33%.

Take `COc1ccc(CN(CCN2CCOCC2)C(=O)c2ccc(C)cc2)cc1OC`: the inhibition is 1.29%.

As for `CSCCC(NC(=O)c1ccco1)C(=O)Nc1cc(C)ccn1` (centres undefined), the inhibition is 11% (active).

As for `CCOC(=O)C1CSCCS(=O)(=O)N1Cc1ccc(Cl)cc1` (centres undefined), the inhibition was -1.28%.

With `O=C(N/N=C/c1sc(N2CCCCC2)nc1-c1cccs1)c1cccnc1`, the inhibition is -1.84%.

Turning to `CCc1nc2ccc(C(=O)Nc3ccc(OC)c(OC)c3)cn2c1N(C)C(=O)c1cccc(OC)c1`, the inhibition is -1.08%.

In the case of `COc1ccc(C(CNC(=O)c2cc(S(=O)(=O)Nc3cccc(C)c3)ccc2C)N2CCCC2)cc1` (centres undefined), the inhibition was 4.48% (active).

On to `Cc1nc(NC(=O)c2ccc3c(c2)OCCO3)ccc1Br`, for which the inhibition was 12.7% (active).

Consider `NS(=O)(=O)c1ccc2nc(NC(=O)CS(=O)(=O)c3ccc(F)cc3)sc2c1`, for which the inhibition was 0.31%.

For `Cc1cc2oc(C(=O)Nc3c(C)n(C)n(-c4ccccc4)c3=O)c(C)c2cc1Cl`, the inhibition is -0.22%.

On to `N#Cc1cccc(OC(=O)c2ccc3c(=O)n4c(nc3c2)CCC4)c1`, for which the inhibition was -0.02%.

With `CC(C)c1ccc(/C=C2\NC(=O)NC2=O)cc1`, the inhibition was 0.05%.

For the compound `COc1ccccc1C(=O)N1C(CC(=O)Nc2ccccc2C)C(=O)NC2CCCCC21` (centres undefined), the inhibition is -0.35%.

`Fc1cnc(N2CCOCC2)nc1NCc1ccccc1`: the inhibition was 0.22%.

On to `CCC(=O)Nc1ccc(C(=O)Nc2cc(C)on2)cc1`, for which the inhibition was -0.34%.

In the case of `Cc1ccc(NC(=S)Nc2ncccc2C)c(C)c1`, the inhibition is 4.16% (active).

With `C=CCn1c(SCC(N)=O)nnc1-c1ccccc1OC`, the inhibition is -0.12%.

Turning to `COC(=O)c1ccc2nc(-c3ccccc3)c(Cc3ccc(OC)cc3C)n2c1`, the inhibition is 3.05%.

Take `CCCCCCCCN1C(=O)[C@@H](CC(=O)NCCCC)C[C@@]2(C(=O)OC)C1=C[C@H](C(C)(C)C)O[C@@H]2C`: the inhibition is 1.52%.

Turning to `CCOC(=O)N1CCN(C(=O)C2CCN(S(C)(=O)=O)CC2)CC1`, the inhibition was 0.3%.

Take `Cc1ccc(C(=O)NNC(=O)c2ccc3c(c2)OCCO3)cc1`: the inhibition was 5.23% (active).

`N#Cc1ccc(OC[C@@H](O)CN2CCC(C(O)(c3ccccc3)c3ccccc3)CC2)c(F)c1`: the inhibition was -0.27%.

Turning to `CCOc1ccccc1C(=O)N1CCC[C@@H]1C(=O)N1CCC[C@H]1C(=O)NCc1ccccc1`, the inhibition is 0.55%.

With `CCOC(=O)C1CCCN(C(=O)c2cc(-c3cccs3)oc2C)CC1` (centres undefined), the inhibition is -0.69%.

For `CCOc1cc(/C=N/NC(=O)c2ccc(CSc3nncn3C)cc2)ccc1OCC(=O)N1CCOCC1`, the inhibition is 0.55%.

With `COc1ccc(N2CCN(CCNS(=O)(=O)c3ccc([N+](=O)[O-])cc3)CC2)cc1`, the inhibition was -1.45%.

With `CC(C)N(Cc1nnc(-c2ccc(Cl)cc2)o1)C(=O)C1=COCCO1`, the inhibition is -1.6%.

On to `CN(C)CCN(C(=O)CN1C(=O)c2ccccc2C1=O)c1nc2cc3c(cc2s1)OCCO3`, for which the inhibition was 4.33% (active).

In the case of `O=C(Nc1ccc2c(c1)OCCO2)C(C1CC1)N1CCC(Cc2ccccc2)CC1` (centres undefined), the inhibition was -0.46%.

For `Clc1ccc(-n2c(SC/C=C/c3ccccc3)nnc2-c2ccco2)cc1`, the inhibition was -1.85%.

In the case of `O=C(O)c1cccc(N=NN2CCCCCC2)c1`, the inhibition was 6.35% (active).

Consider `COc1ccc(C(=O)COC(=O)CN2C(=O)C3CC=CCC3C2=O)c(OC)c1` (centres undefined), for which the inhibition was 1.03%.

For `COc1ccccc1CCNC(=O)C1CCN(c2nc(C)cc(C)n2)CC1`, the inhibition is -0.06%.

Turning to `COc1ccc(NC(=O)c2ccc(OC)cc2)cc1`, the inhibition is 4.59% (active).

Regarding `O=C1Nc2ccccc2OC1CC(=O)N1CCCCCCC1` (centres undefined), the inhibition was -0.39%.

As for `C/C(=N/NC(=O)c1ccn(C)n1)c1ccncc1`, the inhibition is -0.02%.

On to `O=C(c1cc(-c2ccccc2O)on1)N1CCCC1`, for which the inhibition was 6.48% (active).

Consider `O=C(C1CCN(S(=O)(=O)c2ccccc2)CC1)N1CCN(C2CCCCC2)CC1`, for which the inhibition is 0.23%.

Consider `O=S1(=O)c2c(cccc2N2CCCC2)O[C@H](COCc2ccccc2)CN1C1CC1`, for which the inhibition is -1.16%.

On to `O=C(Oc1cccc(NC2=NS(=O)(=O)c3ccccc32)c1)c1ccncc1`, for which the inhibition was 0.31%.

Consider `CC(OC(=O)Cc1ccc(F)cc1)C(=O)N1CCc2ccccc21` (centres undefined), for which the inhibition was 0.95%.

Regarding `Cn1cccc1C(=O)OCC(=O)NCCc1ccccc1`, the inhibition was 0.5%.

In the case of `COC(=O)c1cc2c(c3c4ccccc4n(S(=O)(=O)c4cccc(C)c4)c13)C(=O)N(Cc1ccccc1)C2`, the inhibition was -1.85%.

On to `Clc1ccc2nc(CSc3ccccc3)cn2c1`, for which the inhibition was 4.45% (active).

`COc1cc(C2c3cc4c(cc3C(O)C3COC(=O)C23)OCO4)cc(OC)c1OC` (centres undefined): the inhibition is 7.49% (active).

As to `O=C(NCC(=O)N1CCCCCCC1)c1ccccc1Cl`, the inhibition was -0.28%.

`CCCCCCNC(=O)O[C@]12C[C@@H](C(=O)OC)[C@@H](C(=O)OC)C[C@@]1(O)CN(S(=O)(=O)c1ccc(C)cc1)C2`: the inhibition was -0.86%.

Regarding `Cc1cccc(NC(=O)COc2ccc(Br)cc2C)n1`, the inhibition is 2.42%.

As to `O=C(NCCc1ccccc1)Oc1ccc(Cl)cc1`, the inhibition is 0.42%.
